Results filed as inconclusive are left out. Calls of active or inactive are those of the source. Unless noted, calls follow the shape of the dose curve; as a rule, active = well fitted curve in the direction sought with a large enough effect in the repeat runs; inconclusive = weak or mixed curves; inactive = no such curve, though single readings can be large; an effect the other way counts as inactive or inconclusive.
Tests used:
[1] = qHTS assay to identify small molecule agonists of the RXR signaling pathway - cell viability counter screen (AID 1159529); also: series mostly up to about 77 µM; nearly all actives have a fitted effect of over 50% in size
Outline: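 RXR-alpha-UAS-bla HEK 293T cells in medium with 2% charcoal-stripped FBS were pre-incubated 5 hr, then compound-treated 16 hr at 37 C. Viability was read by CellTiter-Glo luminescence in the same wells as the beta-lactamase assay, with tetraoctyl ammonium bromide as positive control.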

[2] = qHTS assay to identify small molecule antagonists of the retinoid acid receptor (RAR) signaling pathway - cell viability counter screen (AID 1159551); also: nearly all actives have a fitted effect of over 35% in size
Outline: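 Luminescent ATP quantitation (CellTiter-Glo) gave cell viability in C3RL4 cells exposed to test chemicals for 6 h at 37 C alongside 1 uM final retinol.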

[3] = qHTS assay to identify small molecule antagonists of the estrogen related receptor (ERR) signaling pathway from Tox21 library - cell viability counter screen (AID 1224834); also: nearly all actives have a fitted effect of over 30% in size
Outline: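 Fluorescence from CellTiter-Fluor gives the viability read-out, taken 30 min after reagent addition. Before that, ERR cells seeded 6 h earlier were incubated with compounds for 17.5 h at 37 C.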

[4] = molecular target: Luciferin 4-monooxygenase (Photinus pyralis) (UniProt P08659); experiment: qHTS assay to identify small molecule inhibitors of firefly luciferase (AID 1224835); also: series mostly up to about 120 µM; nearly all actives have a fitted effect of over 25% in size
Outline: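 Biochemical qHTS: compounds run as interplate titrations against purified firefly enzyme, with D-luciferin and ATP each at its KM concentration. Light output recorded by CCD imaging.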

[5] = qHTS assay to identify small molecule agonists of the constitutive androstane receptor (CAR) signaling pathway - cell viability counter screen (AID 1224836); also: series mostly up to about 92 µM; nearly all actives have a fitted effect of over 45% in size
Outline: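 HepG2 cells stably carrying hCAR and a CYP2B6-2.2kb reporter; 15-concentration compounds plus PK11195 (final 0.75 uM), 23 hr at 37 C/5% CO2. Viability read by CellTiter-Fluor fluorescence.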

[6] = qHTS assay to identify small molecule antagonists of the constitutive androstane receptor (CAR) signaling pathway - cell viability counter screen (AID 1224837); also: series mostly up to about 92 µM; nearly all actives have a fitted effect of over 45% in size
Outline: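 HepG2-CYP2B6-hCAR cells, 2500/well, 4 hr pre-incubation; compound titration, 15 conc.; CITCO 50 nM final; 23 hr, 37 C/5% CO2; CellTiter-Fluor, fluorescence intensity.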

[7] = molecular target: Nuclear receptor subfamily 1 group I member 3 (Homo sapiens) (UniProt Q14994); experiment: qHTS assay to identify small molecule antagonists of the constitutive androstane receptor (CAR) signaling pathway (AID 1224838);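 also: HepG2 cells stably expressing hCAR with CYP2B6 luciferase reporter stimulated by CITCO; nearly all actives have a fitted effect of over 40% in size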
Outline: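 HepG2-CYP2B6-hCAR cells; 4 h pre-incubation; cpd (15 conc) + CITCO 50 nM final; 24 h, 37 C/5% CO2; ONE-Glo, luminescence.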

[8] = qHTS assay to identify small molecule antagonists of the estrogen related receptor signaling pathway with the pleiotropic PPARgamma coactivator (PGC) from Tox21 10K library - cell viability counter screen (AID 1224840; active = well fitted cell-killing curve with a large enough effect in the repeat runs, not every such curve was filed as active; also: nearly all actives have a fitted effect of over 40% in size)
Outline: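 PGC/ERR cells, 2,000/well; 6 h pre-incubation 37 C/5% CO2; cpd in DMSO via pin tool; 17.5 h 37 C; CellTiter-Fluor, 30 min; fluorescence.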

[9] = qHTS assay to identify small molecule antagonists of the estrogen related receptor signaling pathway with the pleiotropic PPARgamma coactivator (PGC) from Tox21 10K library (AID 1224841; call rule not given here; also: series mostly up to about 92 µM; actives are mostly falling curves and most rising ones were filed inactive; nearly all actives have a fitted effect of over 50% in size)
Outline: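 PGC/ERR cell line, 2,000 cells/well; 6 h pre-incubation 37 C/5% CO2; compounds (DMSO) pinned in; 18 h, 37 C; One-Glo, 30 min RT; luminescence.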

[10] = molecular target: Thyrotropin receptor (Homo sapiens) (UniProt P16473); experiment: qHTS assay to identify small molecule agonists of the thyroid stimulating hormone receptor (TSHR) signaling pathway (AID 1224843; calls by dose curve; also: nearly all actives have a fitted effect of over 45% in size)
Outline: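 TSHR-HEK293 cells in agonist mode, 30 min room-temperature step, then cAMP measured by competitive HTRF (cAMP-d2 with anti-cAMP cryptate) after 1 h at room temperature. Tested at 15 concentrations in triplicate.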

[11] = qHTS assay to identify small molecule agonists of the hypoxia (HIF-1) signaling pathway - cell viability counter screen (AID 1224844; calls by dose curve; also: nearly all actives have a fitted effect of over 50% in size)
Outline: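 ME-180 HRE-bla cells, 2,000/well, 0.5% dialyzed FBS; 5 hr settle, 17 hr compound at 37C/5% CO2; CCF4-AM reporter read first, then CellTiter-Glo luminescence after 30 min RT.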

[12] = molecular target: Nuclear receptor subfamily 1 group I member 3 (Homo sapiens) (UniProt Q14994); experiment: qHTS assay to identify small molecule agonists of the constitutive androstane receptor (CAR) signaling pathway (AID 1224839);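 also: HepG2 cells stably carrying human CAR and a CYP2B6 luciferase reporter; series mostly up to about 92 µM; nearly all actives have a fitted effect of over 15% in size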
Outline: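 HepG2 cells stably co-transfected with hCAR and a CYP2B6-2.2kb luciferase reporter; compounds at 15 concentrations with 0.75 uM PK11195 present. After 24 hr at 37 C, luciferase read by ONE-Glo luminescence.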

[13] = qHTS assay to identify small molecule agonists of the estrogen related receptor signaling pathway with the pleiotropic PPARgamma coactivator (PGC) from Tox21 10K library (AID 1224842); also: nearly all actives have a fitted effect of over 15% in size
Outline: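 PGC/ERR reporter cell line, 2,000 cells per well, incubated 6 h at 37 C before 23 nL compound in DMSO was added. After 18 h at 37 C, One-Glo luminescence read following 30 min at room temperature.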

Measured: Potency

Thyrotropin receptor (Homo sapiens), sequence (P16473 whole entry, looked up): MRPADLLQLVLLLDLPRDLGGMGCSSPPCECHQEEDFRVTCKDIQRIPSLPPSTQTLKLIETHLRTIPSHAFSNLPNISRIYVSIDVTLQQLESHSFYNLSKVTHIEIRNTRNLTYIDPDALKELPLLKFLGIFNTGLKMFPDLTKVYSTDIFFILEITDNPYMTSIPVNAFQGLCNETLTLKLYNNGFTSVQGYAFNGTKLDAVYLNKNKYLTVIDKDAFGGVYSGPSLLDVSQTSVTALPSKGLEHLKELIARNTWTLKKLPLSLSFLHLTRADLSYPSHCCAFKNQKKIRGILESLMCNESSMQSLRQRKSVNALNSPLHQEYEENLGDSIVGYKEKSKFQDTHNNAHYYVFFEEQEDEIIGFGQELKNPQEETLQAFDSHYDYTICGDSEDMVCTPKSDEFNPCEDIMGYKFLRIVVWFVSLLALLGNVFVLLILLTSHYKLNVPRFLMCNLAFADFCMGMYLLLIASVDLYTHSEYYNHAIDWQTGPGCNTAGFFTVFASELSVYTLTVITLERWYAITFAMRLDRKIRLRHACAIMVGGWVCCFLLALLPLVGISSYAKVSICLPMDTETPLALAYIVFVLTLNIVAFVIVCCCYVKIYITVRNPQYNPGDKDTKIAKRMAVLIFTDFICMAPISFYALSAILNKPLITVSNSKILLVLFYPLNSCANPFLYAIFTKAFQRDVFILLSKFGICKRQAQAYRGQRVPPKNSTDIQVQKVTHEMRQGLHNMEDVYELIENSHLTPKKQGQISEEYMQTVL
Nuclear receptor subfamily 1 group I member 3 (Homo sapiens), sequence (Q14994 whole entry, looked up): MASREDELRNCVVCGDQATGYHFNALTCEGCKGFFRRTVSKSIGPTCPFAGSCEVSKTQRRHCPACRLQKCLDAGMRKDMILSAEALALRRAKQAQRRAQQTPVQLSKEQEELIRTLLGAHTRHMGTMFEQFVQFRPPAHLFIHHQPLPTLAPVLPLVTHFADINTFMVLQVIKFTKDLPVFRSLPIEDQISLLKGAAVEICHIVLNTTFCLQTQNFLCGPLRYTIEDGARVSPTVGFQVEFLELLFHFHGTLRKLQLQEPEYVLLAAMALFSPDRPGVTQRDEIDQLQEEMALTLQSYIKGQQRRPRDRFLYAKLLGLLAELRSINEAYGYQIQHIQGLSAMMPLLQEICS
Luciferin 4-monooxygenase (Photinus pyralis), sequence (P08659 whole entry, looked up): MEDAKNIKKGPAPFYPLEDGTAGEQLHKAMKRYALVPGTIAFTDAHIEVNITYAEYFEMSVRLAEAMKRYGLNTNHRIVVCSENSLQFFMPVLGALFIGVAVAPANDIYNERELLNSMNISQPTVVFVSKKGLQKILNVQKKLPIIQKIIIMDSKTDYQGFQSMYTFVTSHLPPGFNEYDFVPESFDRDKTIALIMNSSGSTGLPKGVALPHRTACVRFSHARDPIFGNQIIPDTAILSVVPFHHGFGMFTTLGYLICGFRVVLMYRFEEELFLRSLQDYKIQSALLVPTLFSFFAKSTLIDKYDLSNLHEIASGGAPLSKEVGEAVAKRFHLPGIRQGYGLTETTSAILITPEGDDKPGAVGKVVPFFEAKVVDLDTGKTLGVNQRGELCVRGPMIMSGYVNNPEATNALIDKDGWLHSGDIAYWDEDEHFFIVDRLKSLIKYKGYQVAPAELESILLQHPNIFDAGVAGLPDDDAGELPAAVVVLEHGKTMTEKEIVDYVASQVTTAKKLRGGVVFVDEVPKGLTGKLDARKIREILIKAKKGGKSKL

COc1cc(OC)nc(Sc2cccc(Cl)c2C(=O)O)n1
not listed: [12] | [13]
inactive: all other assays above

O=C(NCO)NCO
not listed: [9] | [12] | [13]
inactive: all other assays above

CCC1(c2ccccc2)C(=O)NC(=O)NC1=O
not listed: [7] | [9] | [11] | [13]
inactive: all other assays above

CCC(Cl)[N+](=O)[O-] (configuration not stated)
not listed: [12]
inactive: all other assays above

COc1cc(OC)nc(NC(=O)NS(=O)(=O)c2ncccc2C(=O)N(C)C)n1
not listed: [9] | [13]
inactive: all other assays above

CCS(=O)(=O)C(C)(C)S(=O)(=O)CC
not listed: [7] | [13]
inactive: all other assays above

CCOP(=O)(N=C1SCCS1)OCC
not listed: [9] | [11] | [13]
inactive: all other assays above

CCc1cc2c(s1)-n1c(C)nnc1CN=C2c1ccccc1Cl
not listed: [7] | [10]
inactive: all other assays above

CC1CN1P(=O)(N1CC1C)N1CC1C (configuration not stated)
not listed: [7] | [9] | [10] | [13]
inactive: all other assays above

COC(=O)C(c1ccccc1)C1CCCCN1 (configuration not stated)
not listed: [7] | [9] | [13]
inactive: all other assays above

COCC(=O)N(c1c(C)cccc1C)N1CCOC1=O
not listed: [10]
inactive: all other assays above

O=[N+]([O-])c1cc(Cl)c(Cl)c(Cl)c1
not listed: [9] | [13]
inactive: all other assays above
